# Assays:
# Experiment in all cases: DAPPL (digital affinity profiling via proximity ligation, sequencing); 10 mM Tris-HCl pH 7.5, 50 mM NaCl, 1 mM DTT, 4% glycerol, room temperature, 30 min; GST-TFs on glutathione beads, 16-mer random dsDNA library, 0.1% formaldehyde crosslink after washing; high values mean tight binding
# Details in all cases: protein: recombinant; tags: N-terminal GST; dsDNA, one strand shown
# FLI1 = target: T1, FLI1 (Homo sapiens, UniProt Q01543 1-452)
# T1 sequence: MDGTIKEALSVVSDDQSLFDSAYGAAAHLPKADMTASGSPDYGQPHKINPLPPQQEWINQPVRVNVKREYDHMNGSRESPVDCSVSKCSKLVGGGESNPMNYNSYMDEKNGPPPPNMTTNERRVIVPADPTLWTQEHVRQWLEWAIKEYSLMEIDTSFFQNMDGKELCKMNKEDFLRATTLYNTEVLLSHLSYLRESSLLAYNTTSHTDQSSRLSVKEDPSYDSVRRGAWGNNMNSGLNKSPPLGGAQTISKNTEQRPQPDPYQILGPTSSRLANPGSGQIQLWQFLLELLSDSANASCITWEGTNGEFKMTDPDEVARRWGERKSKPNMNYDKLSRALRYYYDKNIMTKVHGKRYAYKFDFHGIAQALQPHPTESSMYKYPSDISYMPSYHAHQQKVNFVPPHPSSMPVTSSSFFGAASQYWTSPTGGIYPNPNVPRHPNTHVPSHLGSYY
# Procedure, shortened: (§1)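 Pools were built from human transcription factors expressed in yeast as GST fusions, captured on glutathione beads and DNA-barcoded, along with a tag-only sample. Incubation with 200 nmole of a 16-mer random double-stranded DNA library lasted 30 min at room temperature in Tris/NaCl/DTT/glycerol buffer, and was followed by washing, 0.1% formaldehyde crosslinking, proximity ligation, PCR amplification and Illumina NextSeq500 sequencing. Binding signal is the quotient of each hexamer's read frequency for a factor and its frequency for the tag-only sample.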
# ELK1 = target: T2, ELK1 (Homo sapiens, UniProt P19419 1-428)
# T2 sequence: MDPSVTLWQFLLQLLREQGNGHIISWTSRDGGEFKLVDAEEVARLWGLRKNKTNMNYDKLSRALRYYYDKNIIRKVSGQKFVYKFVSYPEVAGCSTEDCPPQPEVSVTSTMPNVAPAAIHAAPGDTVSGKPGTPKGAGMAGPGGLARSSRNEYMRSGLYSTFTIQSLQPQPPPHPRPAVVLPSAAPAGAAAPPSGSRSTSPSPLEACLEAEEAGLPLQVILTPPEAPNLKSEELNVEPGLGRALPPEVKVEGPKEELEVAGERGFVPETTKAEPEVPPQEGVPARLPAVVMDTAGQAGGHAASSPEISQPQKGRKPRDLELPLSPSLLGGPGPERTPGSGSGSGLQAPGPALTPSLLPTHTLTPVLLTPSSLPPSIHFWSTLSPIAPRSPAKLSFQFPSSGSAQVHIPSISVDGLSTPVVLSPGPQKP
# Procedure, shortened: as §1
# GABPA = target: T3, GABPA (Homo sapiens, UniProt Q06546 1-454)
# T3 sequence: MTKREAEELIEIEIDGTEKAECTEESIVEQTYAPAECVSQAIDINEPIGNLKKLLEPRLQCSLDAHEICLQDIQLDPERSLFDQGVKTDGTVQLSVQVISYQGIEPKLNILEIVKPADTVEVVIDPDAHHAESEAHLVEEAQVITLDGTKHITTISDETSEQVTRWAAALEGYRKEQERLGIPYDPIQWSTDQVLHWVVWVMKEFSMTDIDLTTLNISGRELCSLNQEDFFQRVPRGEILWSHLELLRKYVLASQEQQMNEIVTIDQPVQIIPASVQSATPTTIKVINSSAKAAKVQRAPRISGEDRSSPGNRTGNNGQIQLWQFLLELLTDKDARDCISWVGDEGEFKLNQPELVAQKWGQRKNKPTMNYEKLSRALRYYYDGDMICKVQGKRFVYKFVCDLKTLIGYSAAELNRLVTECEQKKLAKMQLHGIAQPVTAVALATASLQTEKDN
# Procedure, shortened: as §1
# ELF1 = ELF1 (Homo sapiens, UniProt P32519 1-619)
# Chain of ELF1 (P32519 whole entry): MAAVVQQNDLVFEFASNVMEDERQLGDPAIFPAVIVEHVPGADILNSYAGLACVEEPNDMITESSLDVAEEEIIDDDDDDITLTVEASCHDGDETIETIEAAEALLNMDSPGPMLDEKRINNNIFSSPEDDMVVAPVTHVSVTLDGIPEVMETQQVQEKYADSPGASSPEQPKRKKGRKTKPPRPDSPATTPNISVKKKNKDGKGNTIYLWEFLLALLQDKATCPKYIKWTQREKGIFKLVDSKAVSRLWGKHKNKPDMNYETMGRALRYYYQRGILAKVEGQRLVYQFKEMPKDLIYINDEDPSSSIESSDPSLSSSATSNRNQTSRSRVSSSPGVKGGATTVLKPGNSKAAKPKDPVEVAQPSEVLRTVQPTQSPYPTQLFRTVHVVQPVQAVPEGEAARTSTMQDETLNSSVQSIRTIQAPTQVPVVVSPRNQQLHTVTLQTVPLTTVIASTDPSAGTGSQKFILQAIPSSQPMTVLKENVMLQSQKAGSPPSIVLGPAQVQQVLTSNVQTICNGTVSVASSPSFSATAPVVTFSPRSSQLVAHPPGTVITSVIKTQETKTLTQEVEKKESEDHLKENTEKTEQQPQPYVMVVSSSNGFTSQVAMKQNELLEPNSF
# Procedure, shortened: as §1
# EHF = target: T4, EHF (Homo sapiens, UniProt Q9NZC4 1-300)
# T4 sequence: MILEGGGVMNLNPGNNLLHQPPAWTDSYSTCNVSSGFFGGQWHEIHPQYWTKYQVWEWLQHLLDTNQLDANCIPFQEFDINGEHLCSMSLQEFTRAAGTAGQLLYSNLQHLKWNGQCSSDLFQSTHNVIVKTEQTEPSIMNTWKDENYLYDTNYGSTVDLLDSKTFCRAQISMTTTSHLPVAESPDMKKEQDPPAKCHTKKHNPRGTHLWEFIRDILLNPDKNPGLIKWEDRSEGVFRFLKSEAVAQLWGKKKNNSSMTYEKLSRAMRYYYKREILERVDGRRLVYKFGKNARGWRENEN
# Procedure, shortened: as §1
# SPI1 = SPI1 (Homo sapiens, UniProt P17947 1-270)
# Procedure, shortened: as §1
# FEV = target: T5, FEV (Homo sapiens, UniProt Q99581 1-238)
# T5 sequence: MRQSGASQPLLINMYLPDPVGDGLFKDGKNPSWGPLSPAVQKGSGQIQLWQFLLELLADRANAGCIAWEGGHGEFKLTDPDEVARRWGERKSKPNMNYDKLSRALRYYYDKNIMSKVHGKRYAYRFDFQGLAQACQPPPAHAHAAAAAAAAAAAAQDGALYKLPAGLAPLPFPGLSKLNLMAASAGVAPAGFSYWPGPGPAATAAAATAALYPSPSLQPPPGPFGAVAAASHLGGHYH
# Procedure, shortened: as §1
# ETV5 = ETV5 (Homo sapiens, UniProt P41161 1-510)
# Chain of ETV5 (P41161 whole entry): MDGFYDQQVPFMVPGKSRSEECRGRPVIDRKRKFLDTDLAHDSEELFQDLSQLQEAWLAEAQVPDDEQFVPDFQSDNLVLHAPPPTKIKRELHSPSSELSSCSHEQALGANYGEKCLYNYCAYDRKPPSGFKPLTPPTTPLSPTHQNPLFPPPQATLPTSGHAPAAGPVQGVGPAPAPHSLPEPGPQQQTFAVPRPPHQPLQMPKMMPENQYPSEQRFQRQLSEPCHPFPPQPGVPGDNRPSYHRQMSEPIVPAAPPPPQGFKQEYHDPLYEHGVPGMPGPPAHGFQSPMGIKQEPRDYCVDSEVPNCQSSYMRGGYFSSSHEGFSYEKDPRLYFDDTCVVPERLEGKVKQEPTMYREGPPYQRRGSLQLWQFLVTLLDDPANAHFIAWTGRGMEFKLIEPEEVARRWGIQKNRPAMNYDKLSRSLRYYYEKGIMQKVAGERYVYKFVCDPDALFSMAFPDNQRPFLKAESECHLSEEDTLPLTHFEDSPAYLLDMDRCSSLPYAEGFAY
# Procedure, shortened: as §1
# ETV2 = target: T6, ETV2 (Homo sapiens, UniProt O00321 1-342)
# T6 sequence: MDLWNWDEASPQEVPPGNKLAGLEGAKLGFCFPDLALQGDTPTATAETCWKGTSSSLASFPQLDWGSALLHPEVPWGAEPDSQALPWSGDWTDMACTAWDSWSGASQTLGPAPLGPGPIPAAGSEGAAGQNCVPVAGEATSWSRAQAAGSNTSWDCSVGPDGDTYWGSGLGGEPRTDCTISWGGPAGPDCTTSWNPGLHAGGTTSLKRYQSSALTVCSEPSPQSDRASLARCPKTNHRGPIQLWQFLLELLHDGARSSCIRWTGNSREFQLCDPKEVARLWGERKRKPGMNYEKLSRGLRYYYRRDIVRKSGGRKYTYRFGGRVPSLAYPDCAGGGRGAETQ
# Procedure, shortened: as §1
# ETV1 = ETV1 (Homo sapiens, UniProt P50549 1-477)
# Chain of ETV1 (P50549 whole entry): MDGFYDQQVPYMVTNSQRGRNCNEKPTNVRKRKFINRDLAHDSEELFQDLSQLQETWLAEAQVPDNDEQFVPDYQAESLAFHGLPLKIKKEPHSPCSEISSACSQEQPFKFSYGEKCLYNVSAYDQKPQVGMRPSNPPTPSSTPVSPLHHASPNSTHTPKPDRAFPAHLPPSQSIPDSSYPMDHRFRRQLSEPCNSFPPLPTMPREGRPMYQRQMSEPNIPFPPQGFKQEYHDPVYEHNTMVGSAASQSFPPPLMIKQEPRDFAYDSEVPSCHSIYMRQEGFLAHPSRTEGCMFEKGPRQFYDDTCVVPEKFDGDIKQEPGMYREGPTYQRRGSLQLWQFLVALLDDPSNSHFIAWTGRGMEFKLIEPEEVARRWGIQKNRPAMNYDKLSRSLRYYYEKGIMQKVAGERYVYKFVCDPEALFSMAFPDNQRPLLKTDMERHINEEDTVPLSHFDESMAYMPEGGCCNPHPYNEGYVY
# Procedure, shortened: as §1
# ETV3L = target: T7, ETV3L (Homo sapiens, UniProt Q6ZN32 1-361)
# T7 sequence: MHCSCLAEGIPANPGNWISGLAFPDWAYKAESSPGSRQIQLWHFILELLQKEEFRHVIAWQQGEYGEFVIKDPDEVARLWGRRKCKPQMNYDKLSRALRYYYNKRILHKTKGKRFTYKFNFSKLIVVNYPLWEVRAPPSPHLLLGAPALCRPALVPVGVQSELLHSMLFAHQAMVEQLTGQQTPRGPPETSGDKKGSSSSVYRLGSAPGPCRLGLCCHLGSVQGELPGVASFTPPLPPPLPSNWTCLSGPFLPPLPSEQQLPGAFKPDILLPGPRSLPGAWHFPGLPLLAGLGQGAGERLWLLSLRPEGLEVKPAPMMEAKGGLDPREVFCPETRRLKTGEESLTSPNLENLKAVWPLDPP
# Procedure, shortened: as §1
# ETV3 = target: T8, ETV3 (Homo sapiens, UniProt P41162-2 1-143)
# T8 sequence: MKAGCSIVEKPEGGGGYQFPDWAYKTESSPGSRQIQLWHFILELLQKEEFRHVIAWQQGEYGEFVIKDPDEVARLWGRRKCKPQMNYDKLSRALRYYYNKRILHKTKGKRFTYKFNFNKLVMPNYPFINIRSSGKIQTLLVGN
# Procedure, shortened: as §1
# ETV6 = ETV6 (Homo sapiens, UniProt P41212 1-452)
# Chain of ETV6 (P41212 whole entry): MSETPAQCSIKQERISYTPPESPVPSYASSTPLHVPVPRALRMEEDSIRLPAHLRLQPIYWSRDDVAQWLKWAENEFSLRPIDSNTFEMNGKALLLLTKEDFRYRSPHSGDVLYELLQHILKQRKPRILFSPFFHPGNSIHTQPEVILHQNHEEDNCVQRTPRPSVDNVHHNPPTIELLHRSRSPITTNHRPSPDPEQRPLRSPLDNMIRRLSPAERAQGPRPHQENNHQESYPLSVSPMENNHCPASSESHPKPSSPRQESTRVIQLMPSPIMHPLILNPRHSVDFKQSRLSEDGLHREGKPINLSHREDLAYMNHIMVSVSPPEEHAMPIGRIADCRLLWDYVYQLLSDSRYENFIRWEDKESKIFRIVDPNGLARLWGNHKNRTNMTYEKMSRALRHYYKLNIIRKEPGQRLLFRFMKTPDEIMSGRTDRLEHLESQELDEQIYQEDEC
# Procedure, shortened: as §1
sequence,measurement,setting,value
ACTGTA,binding signal,FLI1,"1 fold enrichment (6-mer frequency, TF over GST control)"
same,binding signal,ELK1,"1.09 fold enrichment (6-mer frequency, TF over GST control)"
same,binding signal,GABPA,"1.03 fold enrichment (6-mer frequency, TF over GST control)"
same,binding signal,ELF1,"1.08 fold enrichment (6-mer frequency, TF over GST control)"
same,binding signal,EHF,"1.11 fold enrichment (6-mer frequency, TF over GST control)"
same,binding signal,SPI1,"1.09 fold enrichment (6-mer frequency, TF over GST control)"
same,binding signal,FEV,"1 fold enrichment (6-mer frequency, TF over GST control)"
same,binding signal,ETV5,"1.08 fold enrichment (6-mer frequency, TF over GST control)"
same,binding signal,ETV2,"1.17 fold enrichment (6-mer frequency, TF over GST control)"
same,binding signal,ETV1,"1.02 fold enrichment (6-mer frequency, TF over GST control)"
same,binding signal,ETV3L,"1.01 fold enrichment (6-mer frequency, TF over GST control)"
same,binding signal,ETV3,"1 fold enrichment (6-mer frequency, TF over GST control)"
same,binding signal,ETV6,"1.03 fold enrichment (6-mer frequency, TF over GST control)"

# From article PMC7862700, “An all-to-all approach to the identification of sequence-specific readers for epigenetic DNA modifications on cytosine”
